Assay results from PubChem BioAssay AID1159580 (chemical genetic matrix, 2015).
“And” between values parts separate entries of the source, which are not always exact repeats. Identical values can stand only once. The campaign covered roughly 5,500 compounds. About 2,000 (36%) were called active. Not shown: some 18% with an inconclusive outcome. Rule as the data show it: active = normalized growth mostly below about 0.91 (no sharp cut-off); inconclusive = no clear call, values can overlap the other calls; inactive = mostly above about 0.92. This is one part of the list.

Assay: chemical genetic growth profiling, strain panel (AID 1159580);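 also: tested at 20 µM; growth read once vehicle control cultures reached saturation at 30 °C; 1 = growth at the plate median or of vehicle wells; lower values mean less growth of the strain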
Conditions: S. cerevisiae deletion strains, growth OD

Measured: normalized growth

CCCN(CCC)S(=O)(=O)c1ccc(C(=O)O)cc1
inactive: locus YAL013W, strain DEP1, hits give low values 0.992 | locus YAL021C, strain ccr4, hits give low values 0.998 | locus YAL026C, strain drs2, hits give low values 0.999 | locus YAL030W, strain snc1, hits give low values 0.992 | locus YBL061C, strain skt5, hits give low values 0.991 | locus YBR009C, strain hhf1, hits give low values 0.997 | locus YBR021W, strain FUR4, hits give low values 0.945 | locus YBR023C, strain chs3, hits give low values 0.994 | locus YBR171W, strain sec66, hits give low values 0.968 | locus YBR229C, strain ROT2, hits give low values 1 | locus YBR231C, strain swc5, hits give low values 0.955 | locus YBR279W, strain paf1, hits give low values 0.996 | locus YCL011C, strain gbp2, hits give low values 1 | locus YCL016C, strain dcc1, hits give low values 1 | locus YCL029C, strain bik1, hits give low values 1.02 | locus YCL069W, strain vba3, hits give low values 0.981 | locus YCR088W, strain abp1, hits give low values 0.993 | locus YDL005C, strain med2, hits give low values 0.987 | locus YDL035C, strain GPR1, hits give low values 0.998 | locus YDL040C, strain nat1, hits give low values 0.99 | locus YDL074C, strain BRE1, hits give low values 0.998 | locus YDL101C, strain DUN1, hits give low values 1.01 | locus YDL134C, strain PPH21, hits give low values 1 | locus YDL185W, strain tfp1, hits give low values 1.01 | locus YDL192W, strain arf1, hits give low values 1.01 | locus YDR001C, strain nth1, hits give low values 0.987 | locus YDR069C, strain doa4, hits give low values 0.987 | locus YDR101C, strain arx1, hits give low values 1 | locus YDR137W, strain rgp1, hits give low values 1.01 | locus YDR150W, strain NUM1, hits give low values 0.998 | locus YDR159W, strain sac3, hits give low values 1 | locus YDR162C, strain NBP2, hits give low values 0.999 | locus YDR195W, strain ref2 0.933 | locus YDR297W, strain sur2, hits give low values 0.998 | locus YDR318W, strain mcm21, hits give low values 1.02 | locus YDR334W, strain swr1, hits give low values 0.997 | locus YDR335W, strain msn5, hits give low values 0.992 | locus YDR388W, hits give low values 1.01 | locus YDR392W, strain spt3, hits give low values 1.01 | locus YDR502C, strain sam2, hits give low values 1.02 | locus YEL003W, strain gim4, hits give low values 0.99 | locus YEL037C, strain rad23, hits give low values 0.993 | locus YEL061C, strain CIN8 (second series), hits give low values 0.982 | locus YEL061C, strain CIN8, hits give low values 1 | locus YER015W, strain faa2, hits give low values 0.999 | locus YER016W, strain bim1, hits give low values 0.994 | locus YER110C, hits give low values 1.01 | locus YER111C, strain swi4, hits give low values 0.979 | locus YER155C, strain BEM2 (second series), hits give low values 0.978 | locus YER155C, strain BEM2, hits give low values 1.01 | locus YER167W, strain BCK2, hits give low values 1 | locus YFR010W, strain ubp6, hits give low values 0.983 | locus YGL078C, strain dbp3, hits give low values 1.01 | locus YGL086W, strain mad1, hits give low values 1 | locus YGL167C, strain pmr1, hits give low values 0.991 | locus YGL173C, strain kem1, hits give low values 0.976 | locus YGL227W, strain vid30, hits give low values 0.988 | locus YGL240W, strain doc1, hits give low values 0.976 | locus YGL248W, strain PDE1, hits give low values 1 | locus YGL253W, strain hxk2, hits give low values 1 | locus YGR078C, strain PAC10, hits give low values 0.967 | locus YGR135W, strain pre9, hits give low values 1.03 | locus YGR229C, strain SMI1, hits give low values 0.982 | locus YGR252W, strain gcn5, hits give low values 1 | locus YHR013C, strain ard1, hits give low values 0.986 | locus YHR027C, strain rpn1, hits give low values 0.999 | locus YHR030C, strain SLT2, hits give low values 1 and 1.02 | locus YHR079C, strain IRE1 (second series), hits give low values 1.01 | locus YHR079C, strain IRE1, hits give low values 1.01 | locus YHR094C, strain hxt1, hits give low values 1.01 | locus YHR129C, strain ARP1, hits give low values 1.01 | locus YHR142W, strain chs7, hits give low values 1 | locus YHR200W, strain rpn10, hits give low values 1.01 | locus YIL066C, strain RNR3, hits give low values 0.996 | locus YIL073C, strain SPO22, hits give low values 1.08 | locus YIL125W, strain kgd1, hits give low values 1.01 | locus YIR030C, strain dcg1, hits give low values 1 | locus YJL092W, strain hpr5, hits give low values 0.981 | locus YJL095W, strain BCK1 (second series), hits give low values 0.995 | locus YJL095W, strain BCK1, hits give low values 1.02 | locus YJL115W, strain asf1, hits give low values 0.989 | locus YJL129C, strain trk1, hits give low values 0.99 | locus YJL134W, strain LCB3, hits give low values 0.997 | locus YJL154C, strain vps35, hits give low values 0.99 | locus YJL164C, strain tpk1, hits give low values 1.01 | locus YJL166W, strain qcr8, hits give low values 0.966 | locus YJL168C, strain set2, hits give low values 1 | locus YJL187C, strain SWE1 (second series), hits give low values 1.01 | locus YJL187C, strain SWE1, hits give low values 0.991 | locus YJR043C, strain POL32, hits give low values 1 | locus YJR066W, strain TOR1, hits give low values 0.965
